The whole screen tested about 310,000 compounds, of which about 2,200 (0.71%) showed an effect of 50% or more. The effect is printed as a negative number. Only a selection was taken, and strong results are over-represented in it overall.
The molecules below were run against human ether-à-go-go-related gene (hERG) potassium channel (human, UniProt Q12809) (assay: primary screen, population patch clamp on CHO cells stably expressing hERG; higher = less effect of the substance).
Chain of human ether-à-go-go-related gene (hERG) potassium channel (Q12809 whole entry, looked up): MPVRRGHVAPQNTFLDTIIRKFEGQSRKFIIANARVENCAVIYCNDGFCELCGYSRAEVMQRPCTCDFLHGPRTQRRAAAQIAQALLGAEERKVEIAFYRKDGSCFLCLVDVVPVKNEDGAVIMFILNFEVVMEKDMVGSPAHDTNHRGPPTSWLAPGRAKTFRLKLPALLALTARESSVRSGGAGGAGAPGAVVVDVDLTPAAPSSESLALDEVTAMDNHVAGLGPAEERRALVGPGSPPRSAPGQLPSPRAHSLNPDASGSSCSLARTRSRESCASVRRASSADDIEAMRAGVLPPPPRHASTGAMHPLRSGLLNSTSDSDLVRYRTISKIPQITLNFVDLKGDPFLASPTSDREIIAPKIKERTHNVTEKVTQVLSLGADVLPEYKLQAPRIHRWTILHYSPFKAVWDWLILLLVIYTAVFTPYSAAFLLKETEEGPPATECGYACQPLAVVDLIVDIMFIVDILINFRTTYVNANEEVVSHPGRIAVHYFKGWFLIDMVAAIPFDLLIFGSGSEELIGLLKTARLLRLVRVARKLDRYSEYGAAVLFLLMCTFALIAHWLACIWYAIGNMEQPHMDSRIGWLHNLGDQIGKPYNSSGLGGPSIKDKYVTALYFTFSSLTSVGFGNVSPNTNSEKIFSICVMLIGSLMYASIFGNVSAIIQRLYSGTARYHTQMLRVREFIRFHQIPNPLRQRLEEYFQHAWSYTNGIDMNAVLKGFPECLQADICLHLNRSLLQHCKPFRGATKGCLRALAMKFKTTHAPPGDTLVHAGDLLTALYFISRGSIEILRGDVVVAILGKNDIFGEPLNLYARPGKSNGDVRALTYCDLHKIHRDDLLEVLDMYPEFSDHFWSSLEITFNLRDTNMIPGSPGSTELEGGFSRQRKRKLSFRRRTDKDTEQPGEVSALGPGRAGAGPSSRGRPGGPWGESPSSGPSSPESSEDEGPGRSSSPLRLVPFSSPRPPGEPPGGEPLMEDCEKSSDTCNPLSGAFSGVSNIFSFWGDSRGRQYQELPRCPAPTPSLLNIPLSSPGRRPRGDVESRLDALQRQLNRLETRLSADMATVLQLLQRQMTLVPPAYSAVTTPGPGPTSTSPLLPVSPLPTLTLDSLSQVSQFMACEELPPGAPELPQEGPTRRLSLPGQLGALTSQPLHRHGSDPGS

| SMILES | hERG current change (%, negative = inhibition) at 1uM [%] |
| --- | --- |
| CSc1ccc(C(=O)C2CCCN(Cc3cccnc3)C2)cc1 (stereo not shown) | -4.37 |
| O=C(NCCS(=O)(=O)N1CCN(c2ccccc2)CC1)C1CC(=O)N(c2ccccc2)C1 (stereo not shown) | 18 |
| O=C(NCCCn1ccnc1)/C(=C\c1ccc(Br)cc1)NC(=O)c1ccccc1F | -81.5 |
| CN(C)c1ccc(NC(=O)CN2CCN(CC(=O)Nc3ccc(F)cc3)CC2)cc1 | -61.1 |
| CCOc1ccc2ncc(C(=O)c3ccc(OC)cc3)c(N3CCN(CC)CC3)c2c1 | -66 |
| CCOC(=O)C1(CCOc2ccccc2)CCN(Cc2cccc(F)c2)CC1 | -7.5 |
| COc1cccc(NC(=O)Nc2nnc(CC(=O)Nc3ccccc3)s2)c1 | 6.56 |
| Cc1csc(NC(=O)CSc2nnc(C)c(=O)n2N)n1 | 1.29 |
| Cc1cc2oc(=O)cc(CN3CCN(Cc4ccccc4)CC3)c2cc1Cl | 0.748 |
| CCCN1C2CCCC1CC(NC(=S)Nc1cccc(C)c1)C2 (stereo not shown) | -12.7 |
| Cc1nn2c(NCCOCCO)c3c(nc2c1-c1ccccc1)CCCC3 | -75.3 |
| CCCCNC(=O)C1CCCN1C(=O)Nc1ccccc1 (stereo not shown) | 0.208 |
| Cc1c(NC(=O)c2ccc3c4c(cccc24)CC3)c(=O)n(-c2ccccc2)n1C | 15.3 |
| CSCCC(NS(=O)(=O)c1ccccc1F)C(=O)NCCCn1nc(C)cc1C (stereo not shown) | -1.95 |
| COc1ccc(S(=O)(=O)N2CCCC(N(C)CCc3ccccc3)C2)cc1OC (stereo not shown) | -26.5 |
| COc1ccc(S(=O)(=O)N(C)C)cc1NC(=O)CCCSc1ccccc1 | -5.8 |
| NS(=O)(=O)c1ccc(CCNC(=O)CNC(=O)c2ccccc2F)cc1 | 11.3 |
| O=C(Nc1ccccc1N1CCOCC1)c1cccc([N+](=O)[O-])c1 | 2.37 |
| Cc1cc2nn(-c3ccc(Cl)cc3)nc2cc1N | 14 |
| CC1CCCC(NC(=O)CSc2nnnn2C)C1C (stereo not shown) | 13.2 |
| O=C(Cn1cccc1C(=O)c1ccccc1)NCCCN1CCc2ccccc2C1 | -41.7 |
| CN1CCCCc2c1nc1ccccc1c2N.O=C(O)c1cncc(Br)c1 | -79.7 |
| Cc1nc(OCc2c(C)noc2C)c2ccccc2n1 | 13.1 |
| O=C(CSc1nnc(-c2ccco2)n1Cc1ccccc1)NC(=O)NCc1ccco1 | -15.6 |
| CC(C)(C)NCCOc1ccc2ccccc2c1 | 14.6 |
| COc1cc(CN2CCC(C)CC2)ccc1OCc1ccccc1.O=C(O)C(=O)O | -3.21 |
| O=C(Cc1ccccc1)N1CCN(S(=O)(=O)c2ccc([N+](=O)[O-])cc2)CC1 | -24.6 |
| COc1ccc(/C=C/CN2CCN(CCc3ccccc3)C(CCO)C2)cc1 (stereo not shown) | -61.7 |
